Screens (PubChem)
Rows were chosen to be rich in hits. Some 2.8% of all compounds tested hit in one or more screens of this group.
Pol kappa inh = qHTS for Inhibitors of Polymerase Kappa. purified Pol kappa, fluorescent DNA synthesis assay, 10 min. Potency, µM (top dose mostly 107 µM), without a hit: top-dose activity, negative = inhibition, actives largely listed as inhibitors. actives 0.53% (n = 400,000). AID 588579, 2011; also: potency is read from the fitted curve at half-maximal effect; % is scaled to controls: 0 for no effect and ±100 for the full control effect
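Kinetic fluorescence readout at 0 and 10 min followed reaction start with substrate at 50 nM final. Beforehand, enzyme (10 nM Pol kappa) stood 15 min with compound at room temperature; buffer-only wells were negative controls.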
PI5P4K alpha inh = qHTS for Inhibitors of phosphatidylinositol 5-phosphate 4-kinase (PI5P4K) | actives 1.2% (n = 330,000) | max response, % | PI5P4Kalpha enzyme, ADP-Glo luminescence, 60 min; active compounds read low; active = max response of -50% or lower; inconclusive = between -30% and -50%; inactive = -30% or higher; also: value at the top dose of about 77 µM; % is scaled to controls: 0 for no effect and ±100 for the full control effect
Target sequence (P48426 whole entry, looked up): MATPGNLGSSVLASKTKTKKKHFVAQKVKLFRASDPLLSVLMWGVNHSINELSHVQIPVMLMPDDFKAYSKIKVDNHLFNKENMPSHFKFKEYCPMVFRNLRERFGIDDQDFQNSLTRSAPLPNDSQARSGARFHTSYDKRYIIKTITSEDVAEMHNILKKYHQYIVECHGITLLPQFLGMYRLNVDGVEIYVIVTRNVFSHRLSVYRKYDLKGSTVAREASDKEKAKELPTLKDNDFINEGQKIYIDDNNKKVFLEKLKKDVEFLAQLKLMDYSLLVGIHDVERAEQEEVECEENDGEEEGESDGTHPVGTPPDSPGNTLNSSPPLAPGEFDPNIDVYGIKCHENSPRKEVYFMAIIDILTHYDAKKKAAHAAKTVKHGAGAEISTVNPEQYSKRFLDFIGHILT
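ADP-Glo luminescence end-point read after a 60 min room-temperature kinase reaction of PI5P4Kalpha plus substrate, initiated with ATP at 5 microM final. Buffer: 0.038 M HEPES pH 7.4, EGTA, 0.1% CHAPS, 5% DMSO.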
FEN1 inhibitor = qHTS Assay for the Inhibitors of Human Flap endonuclease 1 (FEN1); P39748; Recombinant FEN1 flap cleavage, fluorescence, 15 min; Potency, µM (highest dose often 114 µM), inactives show at the top dose activity change, negative = inhibition, usual class: inhibitors; actives 0.35% (n = 390,000); also: potency is read from the fitted curve at half-maximal effect; % is scaled to controls: 0 for no effect and ±100 for the full control effect; nearly all actives have a fitted effect of over 65% in size
Target sequence (P39748 whole entry, looked up): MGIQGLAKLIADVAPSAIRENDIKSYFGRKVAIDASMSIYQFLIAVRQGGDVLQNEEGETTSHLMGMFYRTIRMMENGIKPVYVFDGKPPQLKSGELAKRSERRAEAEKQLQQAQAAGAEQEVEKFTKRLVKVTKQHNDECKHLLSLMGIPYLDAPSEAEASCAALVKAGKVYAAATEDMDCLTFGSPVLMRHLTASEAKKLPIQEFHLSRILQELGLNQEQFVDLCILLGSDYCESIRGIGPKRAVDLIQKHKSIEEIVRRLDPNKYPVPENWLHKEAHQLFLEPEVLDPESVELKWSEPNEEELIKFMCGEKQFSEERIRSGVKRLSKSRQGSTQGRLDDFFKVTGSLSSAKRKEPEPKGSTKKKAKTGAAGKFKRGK
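Quantitative HTS format: each compound was titrated, incubated with 10 nM nuclease for 15 min at room temperature, then challenged with flap substrate at 50 nM final. Signal change over 15 min gave concentration–effect curves.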
Pol iota inh = qHTS for Inhibitors of Polymerase Iota | DNA polymerase iota (Homo sapiens), Q9UNA4 | Pol iota fluorescent replication assay, 10 min | Potency, µM (highest dose often 115 µM), inactives show top-dose activity, negative = inhibition, hits mostly inhibitors | actives 1% (n = 390,000); also: potency is read from the fitted curve at half-maximal effect
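Pol iota at 10 nM preincubated 15 min with compounds at room temperature; reaction started with fluorescent substrate, 50 nM final. Fluorescence read kinetically at 0 and 10 min; buffer-only wells as negative control.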
Pol eta inh = qHTS for Inhibitors of Polymerase Eta; Potency, µM (top dose mostly 114 µM), without a hit: at the highest dose activity change, negative = inhibition, actives largely listed as inhibitors; DNA polymerase eta (Homo sapiens), Q9Y253; recombinant Pol eta, fluorescent DNA replication assay; actives 1.2% (n = 390,000); also: potency is read from the fitted curve at half-maximal effect; % is scaled to controls: 0 for no effect and ±100 for the full control effect
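Pol eta at 10 nM preincubated with compounds 15 min at room temperature; reaction started with fluorescent substrate (50 nM final) and read kinetically at 0 and 10 min.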
POLB inh = qHTS Assay for Inhibitors of DNA Polymerase Beta. P06746. Pol beta primer extension/strand displacement, fluorescence kinetic. Potency, µM (doses to about 114 µM), for the others: top-dose activity change, negative = inhibition, usual class: inhibitors. actives 1.3% (n = 340,000); also: potency is read from the fitted curve at half-maximal effect; % is scaled to controls: 0 for no effect and ±100 for the full control effect
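Curves were derived by four-parameter Hill fits of normalized qHTS data. The kinetic fluorescent primer-extension read was taken at 0 and 10 min after 50 nM substrate, following a 15 min room-temperature preincubation of 10 nM enzyme with compounds.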
PGK validate = qHTS for inhibitors of Phosphogylcerate Kinase: Hit Validation Screen; AID 686980, 2013; Potency, µM (series often up to 57.5 µM), for inactives: at the highest dose activity change, negative = inhibition, most hits filed as inhibitors; shares compounds with Pol kappa inh; actives 79% (n = 500); TbPGK coupled GAPDH assay, Kinase-Glo luminescence; also: potency is read from the fitted curve at half-maximal effect; % is scaled to controls: 0 for no effect and ±100 for the full control effect; nearly all actives have a fitted effect of over 65% in size
POLI cherry-pick = qHTS for Inhibitors of Polymerase Iota: Confirmatory Assay for Cherry-picked Compounds. shares compounds with Pol kappa inh. Pol iota primer extension, TAMRA/BHQ fluorescence. Potency, µM, most hits filed as inhibitors. actives 77% (n = 1,500). AID 720496, 2013; also: potency is read from the fitted curve at half-maximal effect
An asterisk follows results filed as active; ? = inconclusive; . = not tested or not shown; [ ] = another dose, or the depositor's remark. Unless noted, calls follow the shape of the dose curve; as a rule, active = well fitted curve in the direction sought with a large enough effect; inconclusive = small, poorly fitted or top-dose-only effect, or another doubt; inactive = no such curve, though single readings can be large; an effect the other way counts as inactive or inconclusive.

SMILES	Pol kappa inh	PI5P4K alpha inh	FEN1 inhibitor	Pol iota inh	Pol eta inh	POLB inh	PGK validate	others
CCC(=O)N1c2ccccc2CC1C(=O)NCCCN1CCN(c2ccc(OC)cc2)CC1 (stereo unspecified)	-1.1%[60.1 µM]	.	-2.1%	30.9%	-10.2%	-15.6%	-0.9%
Cc1cccc(CNC(=O)c2ccc3nc(Cc4ccccc4)oc3c2)c1	-7.6%[60.1 µM]	.	0.0%	20.6%	-25.2%	-1.8%	.
CCN(CC)C(=O)C1=CC(c2ccc3c(c2)OCO3)=NS(=O)(=O)N1C	-7.1%	.	-5.6%	8.3%	-5.4%	-22.2%	.
COc1cc(Br)cc(C(=O)N2CCc3ccccc32)c1OC	.	5.8	.	.	-17.8%	.	.
COCCNc1oc(-c2cccs2)nc1S(=O)(=O)c1ccc(C)cc1	-1.0%	3.4	0.4%	31.0%	-8.6%	?	.
Cc1cccc(N=C2NC(=O)/C(=C\c3cccs3)S2)c1	-5.9%	-19.3	-1.5%	-17.9%	?	7.7%	.
CCn1cc(C(=O)O)c(=O)c2cc(F)c(N3CCN(S(=O)(=O)c4ccc(NC(=O)OC)cc4)CC3)cc21	2.1%	-6.1	?	16.7%	?	?	.	POLI cherry-pick=33.6*
Clc1ccccc1Nc1nnc(-c2ccncc2)s1	-0.7%	?	-1.6%	4.6%	3.9%	0.2%	14.6µM*
CCCCOC(=O)C1=C(C)N(C)C(=O)NC1c1cc2c(cc1Br)OCO2 (stereo unspecified)	.	0.1	.	.	-12.5%	.	.
Cc1ccc(N=C2NC(=O)S/C2=C\c2ccco2)cc1	-45.7%	-6.7	-21.8%	?	-17.4%	7.94µM*	.	POLI cherry-pick=67*
CCOC(=O)C1(C)CCCN(C(=O)c2ccc3c(c2)OCO3)C1 (stereo unspecified)	.	7.3	.	.	.	.	.
CCOc1ccc2nc(NC(=O)c3ccoc3C)sc2c1	-4.5%	?	-7.1%	?	-16.2%	-20.6%	6.51µM*
CCOc1ccc(/C=C2/SC(=S)N(CCC(=O)Nc3ccc(C(=O)O)cc3)C2=O)cc1	-11.4%	2.2	-33.0%	?	8.91µM*	-9.4%	.	POLI cherry-pick=21.2*
COc1ccc(Cc2ccccc2C(=O)O)cc1	-13.0%	1.1	-13.9%	?	-3.2%	.	.
O=C(COc1ccccc1)NCC(c1cccs1)S(=O)(=O)c1ccc(Cl)cc1 (stereo unspecified)	-8.9%[60.1 µM]	.	3.6%	-4.5%	-13.0%	17.8µM*	?
O=C(Nc1ccccc1)Nc1ccc(C(=O)N2CCCC2)cc1	-15.6%	-26.3	13.4%	-26.8%	-2.2%	23.6%	16.3µM*
O=C(Nc1ccc(Cl)cc1)c1cc2nc(-c3ccc4c(c3)OCO4)cc(C(F)(F)F)n2n1	10.5%	.	7.0%	21.9%	-14.4%	23.5%	.
CC(C)Cc1nnc(NC(=O)CCC(=O)NCCc2ccc(Cl)cc2)s1	-9.2%	0.5	-1.1%	10.9%	-0.5%	14.2%	.
Cc1cccc(CC(=O)NCCS(=O)(=O)N2CCN(c3ccccc3)CC2)c1	.	2.8	.	.	3.6%	.	.
CCOc1ccc(NC(=O)Cn2cc(C(=O)c3ccc(CC)cc3)c(=O)c3cc(C)ccc32)cc1	-8.9%	.	-3.5%	16.3%	50.1µM*	?	.	POLI cherry-pick=?
CCc1cc2c(-c3ccccc3)cc(=O)oc2cc1OC(C)C(C)=O (stereo unspecified)	-7.3%	10.5	-14.7%	35.0%	-16.2%	0.1%	.
O=C(O)CCCCN1C(=O)/C(=C\c2ccc(OCc3ccccc3)c(OCc3ccccc3)c2)SC1=S	?	-0.2	-0.5%	?	20µM*	44.7µM*	.	POLI cherry-pick=42.3*
CCOC(=O)C(CC)c1cc2n(c(=O)c1C#N)CCC21OCCO1 (stereo unspecified)	.	-0.2	.	.	.	.	.
COc1ccccc1N1CCN(S(=O)(=O)c2ccc(-c3ccno3)cc2OC)CC1	-6.7%[60.1 µM]	.	-16.5%	4.3%	-13.0%	32.3%	.
CC1CCN2c3ccccc3CC3(C(=O)OC(C)(C)OC3=O)C2C1 (stereo unspecified)	0.0%	.	-11.0%	?	.	.	.
SMILES	Pol kappa inh	PI5P4K alpha inh	FEN1 inhibitor	Pol iota inh	Pol eta inh	POLB inh	PGK validate	others
Cc1ccc(NC(=O)CCS(=O)(=O)c2ccc(Br)s2)cc1	-6.6%	-10.4	-1.7%	158.4%	-13.1%	1.6%	.
C#Cc1ccc(C(=O)NCc2ccc(N3CCCC3=O)cc2)cc1	?	-27.7	-8.1%	?	15.8µM*	17.8µM*	.	POLI cherry-pick=42.3*
COCCCNC(=O)c1cc(-c2cccnc2)nc2ccc(S(=O)(=O)N3CCC(C)CC3)cc12	-21.3%[60.1 µM]	.	13.6%	1.7%	-10.8%	1.9%	.
CCN(CC)c1ccc(C(=C2C=CC(=[N+](CC)CC)C=C2)c2ccc(S(=O)(=O)O)cc2S(=O)(=O)[O-])cc1	-12.7%	-56.6*	?	?	20µM*	.	16.3µM*
O=C(O)CSCC(=O)Nc1ccc(-c2nc3ccccc3s2)cc1	-11.7%	?	-11.3%	-0.5%	44.7µM*	?	?
O=C(CCN1C(=O)/C(=C/c2ccc(Cl)cc2)SC1=S)Nc1cccc(C(=O)O)c1	-14.6%	-3.2	?	49.8%	89.1µM*	-9.6%	.	POLI cherry-pick=?
Cc1ccc(NC(=O)CN2C(=O)S/C(=C/c3ccc(-c4cccc(C(=O)O)c4)o3)C2=O)cc1	31.6µM*	?	20µM*	25.1µM*	5.62µM*	11.2µM*	11.6µM*
CCN(CC)c1ccc2nc3ccccc3[n+](CC)c2c1	-34.5%	?	?	?	?	?	32.6µM*
CCCCN(C(=O)c1cc(-c2ccc(F)cc2)nc2ccccc12)c1c(N)n(CCCC)c(=O)[nH]c1=O	-17.3%	-3.8	-1.1%	25.4%	-2.7%	.	.
